Test: enhancers of NK cell killing of ovarian tumor cells, primary screen, imaging, OVCAR3, primary NK cells, calcein-AM imaging (AID 1508625);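 also: compound given to NK cells 16 h before adding targets at 1.5 to 1 ratio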
Settings: OVCAR3 lysis by primary NK cells, at 5 µM; z-score: measured here: robust Z-score, single-point normalisation

CC(C(=O)N1CCN(c2ccccc2)CC1)c1ccc([N+](=O)[O-])cc1 (configuration not stated)
corrected activity, negative = more killing: -3.44%
z-score: -1.91

N#Cc1c(NC(=O)c2ccc(Cl)c(S(=O)(=O)N3CCOCC3)c2)sc2c1CCCC2
corrected activity, negative = more killing: -5.49%
z-score: -1.95

c1ccc(-c2nnc3n2C2(CCCCC2)Cc2ccccc2-3)cc1
corrected activity, negative = more killing: 0.806%
z-score: 0.417

CCCCOc1ccccc1C1NC(=O)NC(C)=C1C(=O)OCC(F)(F)F (configuration not stated)
corrected activity, negative = more killing: -3.61%
z-score: -1.36

COc1ccc2ccccc2c1C=Nc1cc(C)ccc1C
corrected activity, negative = more killing: -0.753%
z-score: -0.32

CCOc1cccc(-c2cc(C(=O)O)c3ccccc3n2)c1
corrected activity, negative = more killing: -4.28%
z-score: -1.76

COc1ccc([N+](=O)[O-])cc1N=Cc1ccc(N(C)C)cc1
corrected activity, negative = more killing: -10%
z-score: -2.12

Cc1cc(Nc2cccc(C(=O)O)c2)n2ncnc2n1
corrected activity, negative = more killing: 1.47%
z-score: 0.457

O=C(Oc1ccccc1C(=S)N1CCOCC1)c1ccc([N+](=O)[O-])cc1
corrected activity, negative = more killing: 4.47%
z-score: 1.39

O=C1NC(=S)SC1=Cc1cc(Cl)ccc1O
corrected activity, negative = more killing: -4.39%
z-score: -1.87

O=C(Nc1ccc([N+](=O)[O-])cc1)c1cc2c(=O)n3ccccc3nc2s1
corrected activity, negative = more killing: -3.21%
z-score: -0.91

CCc1noc(C)c1C(=O)N1CC(C)OC(C)C1 (configuration not stated)
corrected activity, negative = more killing: -2.62%
z-score: -1.08

COc1cc(OC)cc(C(=O)N2CCN(C3CCC(C)CC3)CC2)c1 (configuration not stated)
corrected activity, negative = more killing: -1.69%
z-score: -0.755

COC(=O)c1ccc(COC(=O)c2cc(=O)[nH]c3ccccc23)cc1
corrected activity, negative = more killing: -1.5%
z-score: -0.835

Cc1cc(C)nc(N=C(N)Nc2cccc(F)c2)n1
corrected activity, negative = more killing: 0.14%
z-score: 0.0433

COc1ccccc1Nc1ncc(C(=O)N2CCC(Cc3ccccc3)CC2)c2ccccc12
corrected activity, negative = more killing: -5.51%
z-score: -1.37

From PubChem BioAssay AID1508625 (Wald Lab, School of Medicine, Case Western Reserve …, 2021)
